FBA Mtb inh = Mtb FBA enzyme inhibitors, primary screen, biochemical, fluorescence, strain H37Rv; 360,000 tested, 2.3% active; AID 588726, 2011; inhibition, % at 1 µM; purified M. tuberculosis FBA, fluorescence read-out; in the data active = inhibition above about 27%
Target sequence (P9WQA3 whole entry, looked up): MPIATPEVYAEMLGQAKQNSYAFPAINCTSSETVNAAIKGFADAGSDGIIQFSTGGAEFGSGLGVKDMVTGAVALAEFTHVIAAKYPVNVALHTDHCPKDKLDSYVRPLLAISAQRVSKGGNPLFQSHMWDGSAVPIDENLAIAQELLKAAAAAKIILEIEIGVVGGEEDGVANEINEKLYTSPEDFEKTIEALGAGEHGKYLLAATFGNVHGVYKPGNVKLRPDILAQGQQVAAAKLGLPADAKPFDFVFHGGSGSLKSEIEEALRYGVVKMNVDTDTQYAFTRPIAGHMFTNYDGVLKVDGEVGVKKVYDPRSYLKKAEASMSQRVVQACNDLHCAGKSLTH
CCHFV vOTU inh = CCHFV vOTU protease inhibitors, primary screen, biochemical, Pep-AMC substrate, fluorescence; Crimean-Congo hemorrhagic fever virus L polyprotein viral ovarian tumor (vOTU) protease …; inhibition, % at 11.5 µM; 370,000 tested, 0.55% active
RecA splice inh = Mtb RecA intein splicing inhibitors, primary screen, biochemical, fluorescence, HTS | Protein RecA (Mycobacterium tuberculosis (strain ATCC 25618 / H37Rv)), P9WHJ3 | cell-free RecA intein splicing | inhibition, % (concentration not given with the values) | 290,000 tested, 0.75% active; in the data active = inhibition above about 30%
GDH-TPI inh = GDH-TPI coupling enzyme inhibitors, primary screen, artefact control for M. tuberculosis FBA inhibitor project, biochemical, absorbance, full deck; AID 588335, 2011; 360,000 tested, 1.2% active; inhibition, % at 4.8 µM; GDH-TPI coupled enzyme counterscreen, NADH absorbance
Each line names hits and unclear results; the compound was inactive in the other large screens. Rows were chosen to be rich in hits. Some 4.2% of all compounds tested hit in one or more screens of this group. Cut-off read from the data, not from the text of the source, unless noted: active = inhibition above about 30%; inactive = the rest.

CCCCOc1ccc(Cl)cc1CSc1n[nH]c(C)n1	none (no result: RecA splice inh)
COC(=O)C1=C(C)NC(=O)C1(Nc1nccs1)C(F)(F)F (centres undefined)	none
COc1ccc(C(C#N)=Cc2ccc(NC(C)=O)cc2)cc1	GDH-TPI inh 40 (no result: RecA splice inh)
CS(=O)(=O)Nc1cccc(C2=NN(C(=O)CCC(=O)O)C(c3cccs3)C2)c1 (centres undefined)	none
CC1CCc2c(sc(NC(=O)CSc3nnc(-c4ccccc4)o3)c2C#N)C1 (centres undefined)	none
CCCCC1=CC2=CC(=O)C(C)(OC(=O)c3cnc4ccccc4n3)C(=O)C2=CO1 (centres undefined)	RecA splice inh 34 (no result: FBA Mtb inh, CCHFV vOTU inh, GDH-TPI inh)
O=C1N=C(N2CCOCC2)S/C1=C\c1ccncc1	none
Cc1ccc(NC(=O)c2cnc(SCC(=O)NCC3CCCO3)n(C)c2=O)cc1C (centres undefined)	RecA splice inh 50.8
O=C(CN1C(=O)S/C(=C\c2ccccc2F)C1=O)NC1C=CS(=O)(=O)C1 (centres undefined)	GDH-TPI inh 31
Cc1nc2ccccn2c1C(=O)NCCCN1CCOCC1	none
CCCCCc1cc(=O)oc2c(C(CCN3CCCCC3)c3ccc4c(c3)OCO4)c(OC)cc(OC)c12 (centres undefined)	none
COc1cccc(C(=O)N2CCC(Oc3cccnc3)CC2)c1	none (no result: FBA Mtb inh, RecA splice inh, GDH-TPI inh)
Cc1cccn2c(=O)c3cc(C(=O)NCCN4CCOCC4)n(C)c3nc12	FBA Mtb inh 121
CCn1c(=O)c([N+](=O)[O-])c(NCCN(C)C)c2ccccc21	none
CC(C)CC(N=Cc1c(O)c2ccccc2oc1=O)C(=O)O (centres undefined)	none
Cc1cccc2c1-c1sc(C(=O)Nc3cccc([N+](=O)[O-])c3C)cc1CO2	none
Cc1ccsc1/C=C(\C#N)C(=O)NC1CCS(=O)(=O)C1 (centres undefined)	none
O=C(O)COc1ccccc1/C=N/NC(=O)c1ccc(F)cc1	GDH-TPI inh 46.3
O=c1c(-c2c(O)cc(O)c3c(=O)cc(-c4ccc(O)cc4)oc23)c(-c2ccc(O)cc2)oc2cc(O)cc(O)c12	none (no result: RecA splice inh)
Cc1ccc(C(=O)NC(=S)NNC(=O)c2ccccc2)cc1	none
Cc1cc(C)c([N+](=O)[O-])cc1-c1ccc(/C=N/c2c(-c3ccco3)nc3ccccn23)o1	GDH-TPI inh 32.9
Cc1nc2ccccn2c(=O)c1NC(=O)c1cccc2ccccc12	GDH-TPI inh 30.7
COc1cc(/C=N/NC(=O)c2cc3c(ccc4ccccc43)o2)cc(OC)c1O	GDH-TPI inh 49.0
COc1cc(/C=C2\C(=O)ON=C2c2ccc(Cl)cc2)ccc1O	none (no result: FBA Mtb inh, GDH-TPI inh)
CCc1ccc(C(=O)Cn2ncc(Cl)c(Cl)c2=O)cc1	none
COc1ccccc1-c1cn(-c2ccccc2)c(=S)[nH]1	none
COC(=O)[C@]12C[C@H](CC(=O)NCCc3ccccc3OC)C(=O)N(Cc3ccco3)C1=C[C@H](COCc1ccccc1)O[C@@H]2C	none (no result: FBA Mtb inh, RecA splice inh, GDH-TPI inh)
COC(=O)c1ccc(NC(=O)C2CC3CCC2C3)cc1 (centres undefined)	none
COc1ccc(S(=O)(=O)/C(C#N)=C/Nc2ccc(NC(C)=O)cc2)cc1	GDH-TPI inh 31
COc1ccc(OC)c2nc(-c3ccc4c(c3)OCO4)ccc12	none
Cc1ccc2c(CN3CCN(Cc4ccccc4)CC3)cc(=O)oc2c1	none
Cc1ccc2[nH]c3c(NCc4ccccc4)ncnc3c2c1	none (no result: FBA Mtb inh, GDH-TPI inh)
COc1ccc(S(=O)(=O)Nc2nc3ccccc3nc2NCC2CCCO2)cc1 (centres undefined)	FBA Mtb inh 27
CCOc1ccc(NC(=O)N(c2ccccc2)c2ccccc2)cc1	none (no result: RecA splice inh)
O=C(O)c1cnc2[nH]c3ccccc3n2c1=O	FBA Mtb inh 176.1, GDH-TPI inh 36.2
CCOP(=O)(OCC)c1nc(-c2cccc3ccccc23)oc1NCc1ccccc1	FBA Mtb inh active (no result: RecA splice inh)
COc1ccc(Cl)cc1NC(=O)c1cccc(-n2cnnn2)c1	none (no result: RecA splice inh)
COC(=O)/C=C1\S/C(=N/N=C/c2ccccc2)NC1=O	GDH-TPI inh 45.7
CCN1CCCC1CNC(=O)c1cc2ccc(OC)cc2[nH]1 (centres undefined)	none
O=C1NC(=O)C(=Cc2ccco2)S1	GDH-TPI inh 38.4 (no result: RecA splice inh)
CCOc1cc(C2NN=C(c3ccc(C)cc3)S2)ccc1O (centres undefined)	GDH-TPI inh 34.4 (no result: RecA splice inh)
O=C(CSc1nnc(SCc2ccccc2)s1)N/N=C/C=C/c1ccco1	none
CC(=O)N1CCN(c2cc(C)nc3nc(C)nn23)CC1	none (no result: FBA Mtb inh, RecA splice inh, GDH-TPI inh)
CN(C(=O)c1ccno1)c1nnc(-c2ccccn2)s1	FBA Mtb inh active
O=C(/C=C/c1cccs1)Nc1ccncc1	GDH-TPI inh 35.8
O=S(=O)(Nc1nc2ccccc2nc1NCC1CCCO1)c1ccccc1 (centres undefined)	GDH-TPI inh 41
O=C1CC(C(=O)O)S/C(=N\N=C\c2ccc(Br)cc2)N1 (centres undefined)	GDH-TPI inh 66
Cc1ccc2nc3c(cc(S(=O)(=O)c4ccccc4)c(=N)n3Cc3ccco3)c(=O)n2c1	FBA Mtb inh 121
COc1ccc(-c2cc3ccc(OC(C)C(=O)O)cc3oc2=O)cc1 (centres undefined)	FBA Mtb inh active
Cc1ccccc1-c1nnnn1C1CCS(=O)(=O)C1 (centres undefined)	none
COc1ccc2c(Cl)c(C(=O)N/N=C3\CCCC(=O)C3)sc2c1	GDH-TPI inh 34
O=C(CN1CCN(C(=O)C2CCN(C(=O)/C=C/c3ccccc3)CC2)CC1)Nc1ccc(F)cc1	none (no result: RecA splice inh)
COc1cc2oc(=O)ccc2cc1-c1c(OC)ccc2ccc(=O)oc12	GDH-TPI inh 35 (no result: RecA splice inh)
COC(=O)c1cc2c(C)nn(-c3ccccc3)c2s1	FBA Mtb inh 34.6
O=S(=O)(c1ccc(Br)cc1)c1cnc2ccccc2n1	none
Cn1c(=O)c2cc(NC(=O)CCc3cccnc3)ccc2n1Cc1cccc(C(F)(F)F)c1	FBA Mtb inh 141 (no result: RecA splice inh)
CCc1cc(C(=O)COc2ccccc2F)c(O)cc1O	GDH-TPI inh 37.9
CCOc1cc(/C=N/NC(=O)C(=O)NC2CC2)cc(Br)c1O	GDH-TPI inh 32.7
C=CCn1c(N)c(C(=O)NCC2CCCO2)c2nc3ccccc3nc21 (centres undefined)	FBA Mtb inh 144.2
Cc1ccc(C)c(C(=O)COC(=O)CN2C(=O)C3C4CCC(C4)C3C2=O)c1 (centres undefined)	none
O=c1/c(=C\c2ccc(F)cc2)sc2n1CCCN=2	GDH-TPI inh 33 (no result: RecA splice inh)
Clc1cc2nc3ccccn3c2cc1Cl	FBA Mtb inh 140
COc1ccc(/C=N/NC(=O)c2ccc3nc[nH]c3c2)c(OC)c1	GDH-TPI inh 34.8
CC[C@@H]1C(c2cccc(C)c2)=NN(c2ccccc2)[C@H]1C(=O)N1CCOC1=O	none (no result: RecA splice inh)
CCOC(=O)c1cccc(-n2cccc2/C=C2\NC(=O)N(CC(=O)O)C2=O)c1	GDH-TPI inh 31 (no result: RecA splice inh)
CC(=O)N/C(=N\c1nc(C)cc(C)n1)Nc1ccccc1Cl	none
CCOC(=O)/C(C#N)=N/Nc1ccc(S(=O)(=O)N2CCc3ccccc32)cc1	none
CCOc1cc(C(=O)N2CCC(CC3CC(c4cccc(Br)c4)=NO3)(C(=O)NCC3CCCCC3)CC2)cc(OCC)c1OCC (centres undefined)	none

Screening results deposited in PubChem BioAssay by several laboratories.
